Drawing on PubChem BioAssay, this text covers growth inhibition, inhibition and outcome for 19 molecules.

For orientation: inhibition means the change of the read-out against control, counted positive when it falls.

Assay [1] in a line: antimalarial activity against Dd2 strain (AID 2302;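 active means growth inhibition above 50% at the single 2 µM test dose, taken to imply half-maximal potency below 2 µM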;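 further: 0% = DMSO untreated growth and 100% = chloroquine plus artemisinin killed control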). The note with it: P. falciparum Dd2 in RBCs, LDH growth readout, 72 h; at 2 µM; active compounds read high.
A short description of assay [2]: human hepatoma cell viability loss – ATP luminescence, cytotoxicity control for P. falciparum antimalarial project, primary screen (AID 2303;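 active means inhibition above 50%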;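 further: 0% = DMSO wells and 100% = digitonin-killed cells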). The note with it: HepG2 viability, 24-48 h, at 10 µM, active compounds read high.
The target in assay [3] is L-lactate dehydrogenase (Plasmodium falciparum (isolate CDC / Honduras)) (UniProt Q27743). Description: PfLDH activity inhibition – cell lysate, 3D7 strain, counter-screen for P. falciparum growth inhibition project (AID 2304).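 Further: 0% = vehicle and 100% = reference inhibitor.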 The note with it: P. falciparum 3D7 crude extract, LDH APAD/NBT absorbance; at 2 µM; active compounds read high.
Assay [4] is described as follows: inhibition of 3D7 malaria parasite growth – strain 3D7 (AID 2306).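 Further: 0% = DMSO wells and 100% = chloroquine plus artemisinin control wells.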 The note with it: P. falciparum 3D7 erythrocytic growth, LDH absorbance, 72 h; at 2 µM; active compounds read high.
Assay [5] deals with Calcium-dependent protein kinase 1 (Plasmodium falciparum (isolate 3D7)) (UniProt P62344). Description: PfCDPK1 kinase inhibitors, biochemical, TCAMS library (AID 1159585; cut-off not given, nearly all actives have IC50 up to about 0.98 µM;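 further: inhibitors leave more ATP so luminescence rises with inhibition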). The note with it: recombinant PfCDPK1, Kinase-Glo ATP depletion luminescence. A general note: Kinase-Glo reads ATP consumption through a luciferase reaction.
The target in assay [6] is Plasmodium falciparum protein kinase 6 (PK6, PF3D7_1337100) (UniProt Q8IDW1). Description: PfPK6 kinase inhibitors, biochemical, TCAMS library (AID 1159586). The note with it: recombinant PfPK6, Kinase-Glo ATP depletion luminescence.
Assay [7] has as its target Protein kinase 7 (PK7), Plasmodium falciparum 3D7 (PF3D7_0213400) (UniProt Q7YTF7). Description: inhibition of Plasmodium PK7 catalytic activity – biochemical, TCAMS antimalarial set, Kinase-Glo luminescence (AID 1159587). The note with it: recombinant PfPK7, Kinase-Glo ATP depletion luminescence.
The target of assay [8] is Calcium-dependent protein kinase 4 (Plasmodium falciparum (isolate 3D7)) (UniProt Q8IBS5). Description: PfCDPK4 kinase inhibitors, biochemical, TCAMS library (AID 1159588; cut-off not given, nearly all actives have IC50 up to about 0.91 µM). The note with it: recombinant PfCDPK4, Kinase-Glo ATP depletion luminescence.

Unmarked numbers belong to inactive results. For some assays here: Entries with a potency or affinity are not part of this list. The source made the active and inactive calls. Unless noted, how the calls were made is not given here.

Sequence of Protein kinase 7 (PK7), Plasmodium falciparum 3D7 (PF3D7_0213400) (Q7YTF7 1-343): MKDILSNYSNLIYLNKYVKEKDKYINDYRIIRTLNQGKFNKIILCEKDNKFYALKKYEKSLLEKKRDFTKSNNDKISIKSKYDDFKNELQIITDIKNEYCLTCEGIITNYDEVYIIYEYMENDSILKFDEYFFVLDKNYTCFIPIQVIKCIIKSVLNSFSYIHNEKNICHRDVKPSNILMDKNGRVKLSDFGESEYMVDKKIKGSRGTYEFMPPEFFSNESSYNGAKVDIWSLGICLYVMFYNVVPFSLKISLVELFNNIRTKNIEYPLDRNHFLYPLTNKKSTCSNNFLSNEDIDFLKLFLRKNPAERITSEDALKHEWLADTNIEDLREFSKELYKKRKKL
Sequence of Calcium-dependent protein kinase 1 (Plasmodium falciparum (isolate 3D7)) (P62344 whole entry, looked up): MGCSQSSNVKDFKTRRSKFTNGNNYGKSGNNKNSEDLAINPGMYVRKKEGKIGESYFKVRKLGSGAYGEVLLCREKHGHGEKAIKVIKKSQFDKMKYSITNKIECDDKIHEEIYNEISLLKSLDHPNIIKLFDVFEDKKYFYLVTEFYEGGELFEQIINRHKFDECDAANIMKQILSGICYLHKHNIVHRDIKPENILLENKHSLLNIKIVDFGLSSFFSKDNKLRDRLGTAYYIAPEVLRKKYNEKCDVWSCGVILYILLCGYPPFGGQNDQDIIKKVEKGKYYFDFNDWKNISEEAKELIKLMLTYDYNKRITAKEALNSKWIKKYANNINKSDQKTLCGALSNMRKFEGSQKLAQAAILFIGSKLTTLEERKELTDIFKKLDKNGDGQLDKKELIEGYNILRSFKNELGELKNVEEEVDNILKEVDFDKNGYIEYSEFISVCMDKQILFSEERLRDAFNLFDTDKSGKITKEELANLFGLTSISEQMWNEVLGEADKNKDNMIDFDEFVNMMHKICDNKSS
Sequence of L-lactate dehydrogenase (Plasmodium falciparum (isolate CDC / Honduras)) (Q27743 whole entry, looked up): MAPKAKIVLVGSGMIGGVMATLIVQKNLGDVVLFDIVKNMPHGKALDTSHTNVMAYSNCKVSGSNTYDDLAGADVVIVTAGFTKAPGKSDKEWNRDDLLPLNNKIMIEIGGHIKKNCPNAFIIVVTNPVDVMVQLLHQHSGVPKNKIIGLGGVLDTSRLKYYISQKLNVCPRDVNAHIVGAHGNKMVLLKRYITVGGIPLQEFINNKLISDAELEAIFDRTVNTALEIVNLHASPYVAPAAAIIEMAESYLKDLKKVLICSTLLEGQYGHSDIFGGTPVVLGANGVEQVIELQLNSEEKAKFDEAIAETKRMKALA
Sequence of Calcium-dependent protein kinase 4 (Plasmodium falciparum (isolate 3D7)) (Q8IBS5 whole entry, looked up): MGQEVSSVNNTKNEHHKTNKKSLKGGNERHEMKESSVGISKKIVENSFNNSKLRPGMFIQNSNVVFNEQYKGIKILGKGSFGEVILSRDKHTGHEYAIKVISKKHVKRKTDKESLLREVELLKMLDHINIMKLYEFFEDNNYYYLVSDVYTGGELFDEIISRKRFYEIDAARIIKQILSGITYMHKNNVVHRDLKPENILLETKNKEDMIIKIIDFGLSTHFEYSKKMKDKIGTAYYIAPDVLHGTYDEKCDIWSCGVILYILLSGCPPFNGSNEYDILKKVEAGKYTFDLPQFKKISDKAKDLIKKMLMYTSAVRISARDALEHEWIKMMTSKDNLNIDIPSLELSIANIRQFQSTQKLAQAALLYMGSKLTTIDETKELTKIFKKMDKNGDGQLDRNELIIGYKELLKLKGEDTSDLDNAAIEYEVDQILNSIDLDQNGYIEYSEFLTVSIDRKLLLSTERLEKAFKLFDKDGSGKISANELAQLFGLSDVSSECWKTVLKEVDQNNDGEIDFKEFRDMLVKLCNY
Sequence of Plasmodium falciparum protein kinase 6 (PK6, PF3D7_1337100) (Q8IDW1 1-305): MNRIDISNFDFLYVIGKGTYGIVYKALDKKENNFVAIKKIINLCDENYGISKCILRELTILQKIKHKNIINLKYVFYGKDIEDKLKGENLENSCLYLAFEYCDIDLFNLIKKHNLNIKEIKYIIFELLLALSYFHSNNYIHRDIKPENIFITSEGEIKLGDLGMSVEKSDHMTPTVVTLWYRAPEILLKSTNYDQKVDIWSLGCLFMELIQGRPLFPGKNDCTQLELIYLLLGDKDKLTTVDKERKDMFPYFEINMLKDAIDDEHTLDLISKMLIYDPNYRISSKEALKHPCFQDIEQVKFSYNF

With `O=S(=O)(c1c(Cl)cccc1Cl)N1CCCCC(c2ccc(C(F)(F)F)cc2)=N1`, the growth inhibition in assay [1] is 98% (active); in assay [4] it was 99% (active). In addition, the figures for the inhibition in assay [2] and in assay [3] were 11% and -2%, respectively. Also, the outcome in assay [5], in assay [6], in assay [7] and in assay [8] was inactive.
With `COc1cc2nc(NCCc3ccccc3)nc(NCCCc3ccccc3)c2cc1OC`, the growth inhibition in assay [1] and in assay [4] was 101% (active) in each case. Besides, the inhibition was 21% in assay [2] and 2% in assay [3]. The result in assay [5], in assay [6], in assay [7] and in assay [8] was inactive.
As to `COc1ccc(-c2cc3ncn(CC(=O)N4CCN(c5cccc(OC)c5)CC4)c(=O)c3s2)cc1`, the growth inhibition in assay [1] is 26%; in assay [4] it was 84% (active). In addition, the inhibition in assay [2] is 49%; in assay [3], -7%. Moreover, the result in assay [5], in assay [6], in assay [7] and in assay [8] was inactive.
With `COc1ccc2nc(-c3cc(-c4ccc(NC(=O)CN5CCOCC5)cc4)cnc3N)[nH]c2c1`, the growth inhibition in assay [1] is 72% (active); in assay [4], 100% (active). Moreover, the inhibition in assay [2] is 52% (active); in assay [3], -4%. Further, the result in assay [5], in assay [6], in assay [7] and in assay [8] was inactive.
Consider `CC(C)CCNC(=O)C1Cc2c([nH]c3ccc(Br)cc23)C2(CCN(Cc3ccccc3)CC2)N1` (configuration not stated), for which the growth inhibition in assay [1] was 68% (active); in assay [4] it was 96% (active). Moreover, the inhibition in assay [2] was 100% (active); in assay [3], -3%. The result in assay [5], in assay [6], in assay [7] and in assay [8] was inactive.
For `NC(=NCCCCC1CCCCC1)c1cccc(C(N)=NCCCCC2CCCCC2)n1`, the growth inhibition in assay [1] is 19%; in assay [4], 100% (active). In addition, the inhibition in assay [2] was 99% (active); in assay [3] it was 3%. The result in assay [5], in assay [6], in assay [7] and in assay [8] was inactive.
With `CC(C)(C(=O)Nc1ccc(N2CCC3(CCCN(CC4CC4)C3)CC2)c(Cl)c1)c1cccc(C(F)(F)F)c1`, the values for the growth inhibition in assay [1] and in assay [4] were 0% and 92% (active), respectively. Also, the inhibition is 27% in assay [2] and 4% in assay [3]. The outcome in assay [5], in assay [6], in assay [7] and in assay [8] was inactive.
As to `CCc1ccc(NC(=O)c2cccc(CN3CCCN(Cc4ccc(OC)cc4)CC3)c2)cc1`, the figures for the growth inhibition in assay [1] and in assay [4] were -6% and 97% (active), respectively. Besides, the inhibition in assay [2] is 35%; in assay [3], 5%. Also, the outcome in assay [5], in assay [6], in assay [7] and in assay [8] was inactive.
Turning to `COc1ccc(CC(Cc2ccc(OC)cc2)NCC(O)c2cccc(Cl)c2)cc1` (configuration not stated), the growth inhibition in assay [1] was 98% (active); in assay [4], 100% (active). For the same molecule, the inhibition in assay [2] was 11%; in assay [3], -4%. Moreover, the result in assay [5], in assay [6], in assay [7] and in assay [8] was inactive.
Regarding `CCCCCCCCc1c(C)[nH]c(C)c(C#N)c1=O`, the growth inhibition in assay [1] is 96% (active); in assay [4], 97% (active). Besides, the inhibition in assay [2] is 0%; in assay [3] it was 4%. Besides, the result in assay [5], in assay [6], in assay [7] and in assay [8] was inactive.
Turning to `Cc1ccccc1CNc1noc(-c2c(-c3ccccc3)noc2C)n1`, the growth inhibition in assay [1] is 70% (active); in assay [4], 94% (active). Besides, the results for the inhibition in assay [2] and in assay [3] were -4% and -2%, respectively. Further, the result in assay [5], in assay [6], in assay [7] and in assay [8] was inactive.
On to `CCCCCN1C(=O)C(c2ccccc2)(c2ccccc2)N=C1N`, for which the growth inhibition in assay [1] is 68% (active); in assay [4], 97% (active). In addition, the results for the inhibition in assay [2] and in assay [3] were 18% and -1%, respectively. Further, the outcome in assay [5], in assay [6], in assay [7] and in assay [8] was inactive.
As for `O=C(Nc1ccc(-c2ccc(-c3nc4ccccc4[nH]3)s2)cc1)Nc1ccc(F)c(F)c1F`, the growth inhibition in assay [1] is 97% (active); in assay [4] it was 99% (active). In addition, the inhibition is 57% (active) in assay [2] and 5% in assay [3]. The result in assay [5], in assay [6], in assay [7] and in assay [8] was inactive.
In the case of `CC(C)Cn1cc(C2CCN(CCN3CCC(CNC(=O)c4ccc(NC(=O)c5ccc(Cl)cc5)cc4)CC3)CC2)c2ccccc21`, the growth inhibition in assay [1] is 99% (active); in assay [4] it was 101% (active). The inhibition in assay [2] is 28%; in assay [3] it was -2%. Further, the result in assay [5], in assay [6], in assay [7] and in assay [8] was inactive.
`Cc1cc(C(=O)CN2C(=O)NC3(CCCc4ccccc43)C2=O)c(C)n1Cc1ccco1` (configuration not stated): the growth inhibition in assay [1] was -5%; in assay [4], 90% (active). In addition, the inhibition in assay [2] was 11%; in assay [3], 4%. In addition, the outcome in assay [5], in assay [6], in assay [7] and in assay [8] was inactive.
On to `CC[C@H](C)CNC(=O)c1cncc(-c2cccc(CNC3Cc4ccccc4C3)c2)c1`, for which the growth inhibition is 76% (active) in assay [1] and 101% (active) in assay [4]. In addition, the inhibition in assay [2] was 5%; in assay [3], 0%. Moreover, the result in assay [5], in assay [6], in assay [7] and in assay [8] was inactive.
Consider `COc1cc(CCON2C(N)=NC(N)=NC2(C)C)cc(OC)c1OC`, for which the growth inhibition in assay [1] is 95% (active); in assay [4], 93% (active). The results for the inhibition in assay [2] and in assay [3] were 59% (active) and -1%, respectively. Moreover, the result in assay [5], in assay [6], in assay [7] and in assay [8] was inactive.
Regarding `O=C(Nc1ccc(OC(F)(F)F)cc1)NC1CCN(c2ccnc3ccccc23)CC1`, the results for the growth inhibition in assay [1] and in assay [4] were 40% and 101% (active), respectively. Besides, the inhibition in assay [2] is 40%; in assay [3], -7%. For the same molecule, the outcome in assay [5], in assay [6], in assay [7] and in assay [8] was inactive.
As to `O=C(C1CCCCC1)N1CCOC(CCN2CCC(c3ccccc3)CC2)(c2ccc(Cl)c(Cl)c2)C1` (configuration not stated), the growth inhibition in assay [1] is 86% (active); in assay [4], 92% (active). Besides, the inhibition in assay [2] and in assay [3] was 6% throughout. The outcome in assay [5], in assay [6], in assay [7] and in assay [8] was inactive.
